From PubChem BioAssay
ROC1-CUL1 inh: human ROC1-CUL1 E3 ligase inhibition; in vitro K48 di-Ub FRET, acceptor:donor ratio, 45 min; AID 1347404; inhibition, % at 10 µM; hit rate 0.6% among 140,000; P62877+Q13616; in the data active = inhibition above about 25%
Numbers without * were called inactive. The sample as a whole holds a higher share of hits than the screen did.

SMILES | ROC1-CUL1 inh
CC1=NN(c2ccccc2)C(=O)/C1=C\c1ccc(C(C)(C)C)cc1 | 40*
Cc1cc(Cl)ccc1OC(C)C(=O)Nc1ccn(Cc2ccccc2Cl)n1 (stereo not given) | 2
O=C1/C(=C/c2ccsc2)CCC/C1=C\c1ccsc1 | 6
COc1ccc(CC(=O)Nc2nc3c(s2)CCCC3)cc1 | 2
O=C(CN1CCCC1)Nc1cc(Cl)ccc1Cl | 4
COc1ccc2c(c1)C=C1C(=CC(=Nc3ccc(Br)cc3)CC1(C)C)O2 | 54*
CCOc1cc(/C=C2\C(=O)NN(c3ccccc3)C2=O)cc(Cl)c1OCc1cccc(C)c1 | 38*
COc1cc(N2CCCC2)c(OC)cc1/C=C1\SC(=O)N(Cc2ccc(C)cc2)C1=O | -13
CN=C1CC=C(Br)C=C(C(=O)/C=C/c2cccc(OC)c2)C1=O | 44*
CCCc1ncnc2sc3c4c(nc(N5CCCC5)c3c12)CC(C)(C)OC4 | -4
CC(C)OC(=O)c1nccnc1C(=O)Nc1ccc(OCc2ccc(Cl)cc2)cc1 | -3
CCOc1ccc(-c2nc(SCC(=O)c3ccccc3)n[nH]2)cc1 | -2
CCN(CC1CCN(C2CCN(C)CC2)CC1)C(=O)CCC(=O)c1ccccc1 | -3
CC(=O)Nc1ccc(-c2c[n+]3ccc4ccccc4c3n2C)cc1 | -14
Cc1ccc(-c2cc(C(=O)Nc3sc4c(c3C(N)=O)CCC(C(C)(C)C)C4)c3ccccc3n2)o1 (stereo not given) | -2
COC(=O)N(Nc1cccc2c1OC(C)(C)C2)C(=O)OC | -2
CCc1ccc(S(=O)(=O)N2CCCC(CNS(=O)(=O)c3cccs3)C2)s1 (stereo not given) | -1
Nc1nc2ccc(N)c(Cl)c2c(=O)[nH]1 | -5
COC(=O)c1ccc(CNCCC2CCC(=O)N2CCOC(C)C)cc1 (stereo not given) | 3
Cc1ccc(S(=O)(=O)Oc2cccc(/C=C3/C(=N)N4N=C(CC(C)C)SC4=NC3=O)c2)cc1 | 1
O=C(/C=C/c1cccnc1)c1ccc(F)cc1 | 49*
O=C1N(Cc2cccc(F)c2F)CCCC1(O)CNC1CCC1 (stereo not given) | -7
COc1cc(/C=C2\SC(=O)N(c3ccc(Cl)cc3)C2=O)cc(Cl)c1O | 63*
O=C(O)c1ccnc(SCC(=O)c2ccccc2)c1 | 6
CCOCC(=O)Nc1ccccc1OC | 1
SMILES | ROC1-CUL1 inh
COC(=O)c1ccc(/C=C2\SC(=S)N(CO)C2=O)cc1 | 4
N=C(N)SCC1=NC(=O)NC(=O)C1 | 26*
Cc1[nH]nc2c1C(c1c(OC(=O)N3CCOCC3)ccc3ccccc13)C(C#N)C(=N)O2 (stereo not given) | 0
CC1=NN(c2ccccc2)C(=O)/C1=C/c1ccc(-c2ccc(C)c(C(=O)O)c2)o1 | 3
Nc1nc(-c2ccccc2)c(Cl)nc1-c1ccccc1 | 5
O=C1CSC(c2cn(-c3ccccc3)nc2-c2ccccc2)N1c1ccccc1 (stereo not given) | 0
COc1cccc(/C=C2\CCC(=C3SCCS3)C2=O)c1 | -7
c1ccc(-c2cn(CC3CCN(Cc4ccoc4)CC3)nn2)nc1 | -4
CC1=NC(=O)C(C(=O)/C=C/c2ccc3c(c2)OCO3)=C(C)C1 | -7
O=C(CN1C(=O)c2ccccc2C1=O)Nc1ccc(I)cc1 | -6
CC(=O)c1ccc(NC(=O)CN2C(=O)CCc3ccccc32)cc1 | 2
Cc1noc(C)c1C(=O)Nc1ccccc1C(C)(C)C | 6
Nc1c(Br)ccc2nsnc12 | 104*
COc1cc(OC)cc(OCc2ccc(Cl)cc2Cl)c1 | 7
CC(OC(=O)/C=C1\OC(=O)c2ccccc21)C(=O)c1ccc(Cl)cc1 (stereo not given) | -3
CCN1CCN(c2nc(C)c(Cc3cccc(C)c3)c(=O)[nH]2)CC1 | -3
COC(=O)c1c(C)sc(-c2c(-c3ccc(OC)c(F)c3)[nH]c3c2c(=O)n(C)c(=O)n3C)c1O | 3
O=C1NN(c2cccc(Cl)c2)C(=O)/C1=C\c1ccc(-c2ccc(Br)cc2C(=O)O)o1 | 80*
CCOc1ccc(C(C2C(=O)C=C(C)N(CCOC)C2=O)N2CCN(c3ccccc3)CC2)cc1 (stereo not given) | 5
COc1ccc(-c2c3c(nc4sc(C(=O)c5ccccc5)c(N)c24)C(=O)c2ccccc2-3)cc1 | 3
COC(=O)c1cccc(-c2ccc(/C=C3/C(=O)NN(c4cccc(Cl)c4)C3=O)o2)c1 | 11
Cc1cc(C)nc(N2CCN(C(=O)Nc3n[nH]c(C)n3)CC2)n1 | 0
CCOC(=O)COc1c(I)cc(/C=C2/SC(=Nc3ccc(OC)cc3)NC2=O)cc1OC | 7
COCCCNc1nc2c(c(=O)n(C)c(=O)n2C)n1Cc1ccccc1 | 0
Cc1ccc(C(=O)c2nccn2CC(=O)Nc2cc(C3CC3)nn2C)cc1 | -1
SMILES | ROC1-CUL1 inh
CN=C1CC=C(Br)C=C(C(=O)/C=C/c2ccc3c(c2)OCO3)C1=O | -1
O=C(Cc1ccccc1)NCc1cccnc1N1CCN(c2ccccn2)CC1 | -2
CN=C1CC=C(Br)C=C(C(=O)/C=C/c2ccc(Cl)cc2Cl)C1=O | 4
CCCCN1C(=O)C(=Cc2ccco2)C(=O)N(CCCC)C1=S | 99*
Cc1ccc(C2=CC(c3ccc(C)cc3)=NC2=Nc2[nH]c(-c3ccc(C)cc3)cc2-c2ccc(C)cc2)cc1 | 6
O=C(Nc1ccc2scnc2c1)c1ccc(C2CCCN2)s1 (stereo not given) | 99*
O=C(c1cc(COc2ccc3ncccc3c2)on1)N1CCC(c2ccncc2)CC1 | 14
CCN1CCN(CC(O)COc2cccc(CNCCc3nc(C)c(C)s3)c2)CC1 (stereo not given) | 9
Cc1ccc(N=C2S/C(=C\c3ccc(OCC(=O)O)cc3)C(=O)N2c2ccc(C)c(C)c2)cc1C | 89*
O=S1(=O)Cc2cc(Br)ccc2O1 | 0
CCSc1nnc(NC(=O)c2c(-c3ccccc3)noc2C)s1 | -6
c1ccc2sc(Nc3nc4ncccc4[nH]3)nc2c1 | -2
COc1c(I)cc(I)cc1/C=C1/C(=O)NN(c2ccc(Cl)cc2)C1=O | 47*
CCOC(=O)c1c(-c2ccc(F)cc2)csc1NC(=O)CSc1nc2ccccc2c(=O)n1-c1ccccc1 | 4
c1ccc(CNc2nc3nonc3nc2N2CCCC2)cc1 | 0
Cc1ccc(C)n1-c1ccc(C(=O)OCC(=O)c2ccccc2)cc1 | 7
CC(C)(C)c1ccc(NC(=O)CSc2nnc3sc4ccccc4n23)cc1 | 1
CC(=O)c1coc2c1C(=O)c1ccccc1C2=O | 34*
c1ccc2c(c1)cc(N1CCCC1)c1ccccc12 | 90*
O=[N+]([O-])c1ccccc1/C=N/Nc1nc(NCc2ccccc2)nc(N2CCOCC2)n1 | -6
C=CCOc1c(Br)cc(CNc2nccs2)cc1OCC | 10
